Laboratory results published in PubChem BioAssay (NCI).
Compounds without any hit were thinned out: in the full panel of roughly 83,000, 20% have a hit.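 Step 1: grow cells in 96-well plates. Step 2: add test compound at a single concentration. Step 3: incubate 48 h. Step 4: record percent growth.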 Calls of active or inactive are those of the source. How the source made its calls: active means growth percent below 10; inactive means the rest.

Tests used:
Assay in all cases: NCI-60 one-dose screen, 48 h (100 = growth as untreated, 0 = no growth, -100 = all killed)
Conditions in all cases: 10 µM unless noted
NCI-H23 lung = tested on: NCI-H23 lung
NCI-H226 lung = tested on: NCI-H226 lung
NCI-H322M lung = tested on: NCI-H322M lung
HOP-62 NSCLC = tested on: HOP-62 NSCLC
NCI-H460 lung = tested on: NCI-H460 lung
HOP-92 NSCLC = tested on: HOP-92 NSCLC
NCI-H522 lung = tested on: NCI-H522 lung
A549/ATCC NSCLC = tested on: A549/ATCC NSCLC
786-0 renal = tested on: 786-0 renal
COLO 205 colon = tested on: COLO 205 colon

Measured: growth

Cc1cccc(NC2=C(Cl)C(=O)c3nc(C)ccc3C2=O)c1
inactive: NCI-H322M lung 13.5% | HOP-62 NSCLC 42.8% | A549/ATCC NSCLC 16.7% | COLO 205 colon 111%
active: NCI-H23 lung -27.8% | NCI-H226 lung -0.0359% | NCI-H460 lung 5.47% | HOP-92 NSCLC -68.7% | NCI-H522 lung -24% | 786-0 renal 3.53%

Fc1cc2c(cc1Cl)N(c1ncnc3ccc(-c4cnc5cnccn45)cc13)CC2
inactive: NCI-H23 lung 83% | NCI-H226 lung 92.8% | NCI-H322M lung 80.7% | HOP-62 NSCLC 78.1% | NCI-H460 lung 98.9% | HOP-92 NSCLC 87.4% | NCI-H522 lung 82.6% | A549/ATCC NSCLC 86.8% | 786-0 renal 81.1% | COLO 205 colon 121%

CCCCCCCCCCCCCCCCCCOc1ccccc1CCCOP(=O)(O)OCC[N+](C)(C)C
inactive: NCI-H23 lung 93.5% | NCI-H226 lung 92.3% | NCI-H322M lung 113% | NCI-H460 lung 14.1% | HOP-92 NSCLC 33.4% | NCI-H522 lung 67.9% | A549/ATCC NSCLC 54.8% | 786-0 renal 85.1% | COLO 205 colon 31.6%

COc1cc(-c2nc3sccn3c2-c2ccnc(NCCCNS(=O)(=O)c3ccc(F)cc3)n2)ccc1F
inactive: NCI-H23 lung 52.6% | NCI-H226 lung 52.1% | NCI-H322M lung 102% | HOP-62 NSCLC 90.2% | NCI-H460 lung 79.5% | HOP-92 NSCLC 79.4% | NCI-H522 lung 47.7% | A549/ATCC NSCLC 83.2% | 786-0 renal 96.7% | COLO 205 colon 56.9%

CN(C)CCNc1nc2ccccc2c2c(=O)c3cc(F)ccc3sc12
active: NCI-H460 lung -5.59% | COLO 205 colon -39.6%
inactive: NCI-H23 lung 58.6% | NCI-H226 lung 83.3% | NCI-H322M lung 53% | HOP-62 NSCLC 51.9% | HOP-92 NSCLC 10% | NCI-H522 lung 37.8% | A549/ATCC NSCLC 38.9% | 786-0 renal 54.1%

CCCCn1c(=O)c(-c2cc(-c3ccc(Cl)cc3)nc(-c3ccc(Cl)cc3)c2)cc2cc(C)ccc21
inactive: NCI-H23 lung 101% | NCI-H226 lung 105% | NCI-H322M lung 95.5% | HOP-62 NSCLC 102% | NCI-H460 lung 106% | HOP-92 NSCLC 103% | NCI-H522 lung 94.9% | A549/ATCC NSCLC 98.2% | 786-0 renal 102% | COLO 205 colon 111%

CCCCCCNC(=O)Oc1ccc(/C(=C(\C)c2ccc(Cl)cc2)c2ccc(OCCN(CC)CC)cc2)cc1
active: COLO 205 colon 4.94%
inactive: NCI-H23 lung 67.1% | NCI-H226 lung 101% | NCI-H322M lung 85.7% | HOP-62 NSCLC 77.8% | NCI-H460 lung 26.4% | HOP-92 NSCLC 58.3% | NCI-H522 lung 86.4% | A549/ATCC NSCLC 58.4% | 786-0 renal 41.2%

CCCCCCCCCCCCCCCCCCOc1ccccc1CC(=O)OCC[N+](CC)(CC)CC
active: HOP-92 NSCLC 6.81% | COLO 205 colon -27.3%
inactive: NCI-H23 lung 13.1% | NCI-H226 lung 53.7% | NCI-H322M lung 70.6% | HOP-62 NSCLC 41% | NCI-H460 lung 34.6% | NCI-H522 lung 10.5% | A549/ATCC NSCLC 29.3% | 786-0 renal 22.6%

Cc1cc2[nH]c(=O)c3c4ncccc4cn3c2cc1C
inactive: NCI-H23 lung 70% | NCI-H226 lung 51.8% | NCI-H322M lung 29.9% | HOP-62 NSCLC 59% | HOP-92 NSCLC 83.3% | A549/ATCC NSCLC 49.8% | COLO 205 colon 14.8%
active: NCI-H460 lung -33.9% | NCI-H522 lung -23.7% | 786-0 renal 7.03%

CC([C@H]1CCC2C3CCC4C(=O)C(NC=O)=CC[C@]4(C)C3CC[C@@]21C)N(C)C (some centres undefined)
active: NCI-H460 lung -4.84% | COLO 205 colon -80.1%
inactive: NCI-H23 lung 44.2% | NCI-H226 lung 88.5% | NCI-H322M lung 30.4% | HOP-62 NSCLC 74.2% | HOP-92 NSCLC 41.7% | NCI-H522 lung 96.1% | A549/ATCC NSCLC 45% | 786-0 renal 46.1%

COc1ccc(-c2cc(-c3cc(OC)c(OC)c(OC)c3)nc(N3CCOCC3)c2C#N)cc1
inactive: NCI-H23 lung 23.4% | NCI-H226 lung 83.8% | NCI-H322M lung 93.6% | HOP-62 NSCLC 88.8% | NCI-H460 lung 73.8% | HOP-92 NSCLC 58.4% | NCI-H522 lung 59.9% | A549/ATCC NSCLC 60% | 786-0 renal 61.3% | COLO 205 colon 57.7%

COc1ccc(C(=O)C(C)C)c2ccccc12
inactive: NCI-H23 lung 101% | NCI-H226 lung 105% | NCI-H322M lung 117% | HOP-62 NSCLC 99.8% | NCI-H460 lung 101% | HOP-92 NSCLC 83.6% | NCI-H522 lung 102% | A549/ATCC NSCLC 129% | 786-0 renal 100% | COLO 205 colon 113%

O=C(O)CCC(=O)Nc1nnc(-c2ccccc2)s1
inactive: NCI-H23 lung 99.7% | NCI-H226 lung 116% | NCI-H322M lung 105% | HOP-62 NSCLC 94.2% | NCI-H460 lung 104% | HOP-92 NSCLC 93.1% | NCI-H522 lung 80.1% | A549/ATCC NSCLC 102% | 786-0 renal 92.9% | COLO 205 colon 108%

CCCSc1nc2ccc(C)cc2cc1/C=[N+](\[O-])c1ccccc1
inactive: NCI-H23 lung 42.1% | NCI-H226 lung 70.8% | NCI-H322M lung 90.9% | HOP-62 NSCLC 25.5% | NCI-H460 lung 96.7% | HOP-92 NSCLC 19.2% | NCI-H522 lung 72.8% | A549/ATCC NSCLC 95.4% | 786-0 renal 34.6% | COLO 205 colon 101%

CCC12CCC[N+]3([O-])CCC4(C(=Nc5ccccc54)C(O)(C(=O)OC)C1)C23 (centres undefined)
inactive: NCI-H23 lung 101% | NCI-H226 lung 106% | NCI-H322M lung 103% | HOP-62 NSCLC 94.5% | NCI-H460 lung 111% | HOP-92 NSCLC 94.4% | NCI-H522 lung 115% | A549/ATCC NSCLC 114% | 786-0 renal 106% | COLO 205 colon 118%

C=C1C(=O)O[C@H]2[C@H]1CC/C(COC(=O)CCC(=O)NCCOCCOCC(=O)Nc1ccc(OC)c(C(N)=O)c1O)=C\CC[C@@]1(C)O[C@@H]21
inactive: NCI-H23 lung 101% | NCI-H226 lung 55.5% | NCI-H322M lung 101% | HOP-62 NSCLC 90.3% | NCI-H460 lung 79.3% | HOP-92 NSCLC 68.6% | NCI-H522 lung 26.5% | A549/ATCC NSCLC 91.4% | 786-0 renal 91.8% | COLO 205 colon 63.7%

COc1ccc2c(c1)c(-c1nn3cc(-c4cccs4)nc3s1)cn2C
inactive: NCI-H23 lung 82.5% | NCI-H226 lung 78.9% | NCI-H322M lung 55.8% | HOP-62 NSCLC 85.6% | NCI-H460 lung 68.7% | HOP-92 NSCLC 44.7% | NCI-H522 lung 63% | A549/ATCC NSCLC 81.1% | 786-0 renal 97.5% | COLO 205 colon 64.5%

COc1ccc(OC)c(/C=C/c2nnc(Nc3ccccc3)o2)c1
inactive: NCI-H23 lung 97.3% | NCI-H226 lung 89.7% | NCI-H322M lung 99.6% | HOP-62 NSCLC 106% | NCI-H460 lung 97.2% | HOP-92 NSCLC 62.5% | NCI-H522 lung 82.3% | A549/ATCC NSCLC 96.5% | 786-0 renal 87.4% | COLO 205 colon 129%

Cc1nc(/N=C(\N)NC(=O)Nc2ccccc2Cl)sc1C
inactive: NCI-H23 lung 42.6% | NCI-H226 lung 68% | NCI-H322M lung 51% | HOP-62 NSCLC 45% | NCI-H460 lung 12.1% | HOP-92 NSCLC 64.6% | NCI-H522 lung 18.6% | A549/ATCC NSCLC 47.8% | 786-0 renal 57.1% | COLO 205 colon 12.2%

O=C1c2cccc3cccc(c23)C(=O)N1N1C(=O)c2cccc3c(NC4CCCCC4)ccc(c23)C1=O
inactive: NCI-H23 lung 90.4% | NCI-H226 lung 94% | NCI-H322M lung 96.4% | HOP-62 NSCLC 92.6% | NCI-H460 lung 98.8% | HOP-92 NSCLC 79.9% | NCI-H522 lung 88.1% | A549/ATCC NSCLC 94.4% | 786-0 renal 105% | COLO 205 colon 103%

CCc1ccccc1-n1c(N)c(C#N)c(-c2ccc(Cl)cc2)c(C#N)c1=O
inactive: NCI-H23 lung 107% | NCI-H226 lung 110% | NCI-H322M lung 140% | HOP-62 NSCLC 101% | NCI-H460 lung 111% | HOP-92 NSCLC 80% | NCI-H522 lung 94.2% | A549/ATCC NSCLC 117% | 786-0 renal 112% | COLO 205 colon 126%

COc1c(B(O)O)cc(C)cc1-c1nc2ccc3[nH]ncc3c2c2c1CCCC2
inactive: NCI-H23 lung 70.9% | NCI-H226 lung 73.7% | NCI-H322M lung 106% | HOP-62 NSCLC 43% | NCI-H460 lung 31.4% | HOP-92 NSCLC 53.8% | NCI-H522 lung 37.3% | A549/ATCC NSCLC 52.7% | 786-0 renal 48.3% | COLO 205 colon 19.6%

CCCCCCCCCCCCCCCCCCOc1ccc(CC(=O)OCC[N+](C)(C)C)cc1
inactive: NCI-H23 lung 93.3% | NCI-H226 lung 95.1% | NCI-H322M lung 103% | HOP-62 NSCLC 108% | NCI-H460 lung 100% | HOP-92 NSCLC 103% | NCI-H522 lung 95.7% | A549/ATCC NSCLC 94.6% | 786-0 renal 93% | COLO 205 colon 115%

CCOC(=O)c1cn2ncnc(Oc3ccc(NC(=O)NCCN4CCN(C)CC4)c(Cl)c3)c2c1C
inactive: NCI-H23 lung 67.8% | NCI-H226 lung 82.3% | NCI-H322M lung 93% | HOP-62 NSCLC 87.9% | NCI-H460 lung 99.4% | HOP-92 NSCLC 31.6% | NCI-H522 lung 66.6% | A549/ATCC NSCLC 88.6% | 786-0 renal 81.8% | COLO 205 colon 76.8%

COc1nc2ccccc2cc1-c1nc2c(cnn2-c2ccc(Br)cc2)c(=O)[nH]1
active: NCI-H522 lung 2.63% | COLO 205 colon -50.2%
inactive: NCI-H23 lung 25.2% | NCI-H226 lung 39.7% | NCI-H322M lung 36.5% | HOP-62 NSCLC 24.4% | NCI-H460 lung 13.6% | HOP-92 NSCLC 39% | A549/ATCC NSCLC 39.9% | 786-0 renal 15.5%

O=C(CCc1nnc(-c2c(Cl)cccc2Cl)o1)c1nc2ccccc2[nH]1
inactive: NCI-H23 lung 61.9% | NCI-H226 lung 83.7% | NCI-H322M lung 76% | HOP-62 NSCLC 71.6% | NCI-H460 lung 77.3% | NCI-H522 lung 49.8% | A549/ATCC NSCLC 69.7% | 786-0 renal 73.8% | COLO 205 colon 62.6%
active: HOP-92 NSCLC 6.67%

NC[C@@H]1O[C@H](O[C@@H]2[C@@H](CO)OC(O[C@@H]3[C@@H](O)[C@H](N)C[C@H](N)[C@H]3OC3O[C@H](CN)[C@@H](O)[C@H](O)[C@H]3N)[C@@H]2O)[C@H](N)[C@@H](O)[C@@H]1O (some centres undefined)
inactive: NCI-H23 lung 100% | NCI-H226 lung 109% | NCI-H322M lung 120% | HOP-62 NSCLC 115% | NCI-H460 lung 105% | HOP-92 NSCLC 125% | NCI-H522 lung 111% | A549/ATCC NSCLC 105% | 786-0 renal 101% | COLO 205 colon 115%
